# For part of these data: Potency and affinity values are given separately. The source made the active and inactive calls.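 Rule for the calls, unless noted: active = compound raising the membrane signal above positive-control mean plus 3 SD in both repeats, and a primary screen hit; inactive = the rest.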
# What was measured:
# [1] = test system: TRPC4 beta (transient receptor potential cation channel C4), mouse; test: TRPC4 cation channel opening, retest – cell-based, Fluo4 calcium, HEK293 TRPC4beta/mu-opioid, duplicates, 10 µM, confirmation (AID 2426;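 active = fluorescence ratio normalized to control raised more than 50% in primary screen plus both repeat runs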;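 for activation: percent rise of integrated ratio over buffer wells lacking compound which define 0%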); conditions: Fluo4 calcium fluorescence, at 10 µM; stronger effect = higher value
# [2] = test system: transient receptor potential cation channel C4 beta (TRPC4), mouse; test: TRPC4 cation channel opening, second retest – cell-based, second round, Fluo4, HEK293 TRPC4beta/mu-opioid, 1 µM, confirmation (AID 2461;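 active = primary screen active and over 50% activation in each of two duplicate runs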); conditions: Fluo4 calcium fluorescence, at 1 µM; stronger effect = higher value
# [3] = test system: TRPC4 (transient receptor potential cation channel C4 beta), mouse; test: potentiation of DAMGO EC20 TRPC4 response – cell-based, second round, Fluo-4, HEK293 TRPC4beta/mu-opioid, 1 µM, confirmation (AID 2554;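 active = primary screen hit whose fluorescence ratio, in both repeats, exceeds the weak agonist control mean by 3 SD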); conditions: DAMGO EC20, Fluo-4 calcium flux, at 1 µM; stronger effect = higher value
# [4] = test system: TRPC4 beta (transient receptor potential cation channel C4), mouse; test: potentiation of DAMGO EC20 TRPC4 response – cell-based, Fluo-4, HEK293 TRPC4beta/mu-opioid, confirmation (AID 2555;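 active = primary screen hit whose calcium fluorescence ratio, in both repeats, exceeds the weak agonist control mean by 3 SD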); conditions: DAMGO EC20, Fluo-4 calcium flux, at 10 µM; stronger effect = higher value
# [5] = biological target: Short transient receptor potential channel 4 (Mus musculus) (UniProt Q9QUQ5); test: blockers of DAMGO-evoked TRPC4 calcium flux – cell-based, Fluo4, HEK293 TRPC4beta/mu-opioid, confirmation (AID 2636;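 active = calcium signal cut by more than 3 SD below the full-agonist control yet still positive, in both repeats and the earlier primary screen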); conditions: at 10 µM; stronger effect = higher value
# [6] = biological target: Short transient receptor potential channel 4 (Mus musculus) (UniProt Q9QUQ5); test: blockers of DAMGO-evoked TRPC4 calcium flux – cell-based, second round, Fluo4, HEK293 TRPC4beta/mu-opioid, 1 µM, confirmation (AID 2637;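 active = calcium signal ratio cut to more than 3 SD under the fully stimulated control mean yet still positive, in both repeats and the primary screen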;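 for inhibition: percent of integrated ratio relative to wells lacking test compound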); conditions: at 1 µM; stronger effect = higher value
# [7] = biological target: Short transient receptor potential channel 4 (Mus musculus) (UniProt Q9QUQ5); test: potentiation of DAMGO-evoked TRPC4 calcium signal – cell-based, HEK293 TRPC4/mu-opioid, Fluo-4 calcium, EC20 DAMGO, dose response (AID 434941;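 active = earlier screen potentiator hit that boosts the TRPC4 ion channel at some dose, with a dose response; inactive = no potentiation, no dose response, or not a prior hit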;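 note: calcium entry triggered by an EC20 dose of DAMGO at the co-expressed mu-opioid receptor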)
# [8] = biological target: Short transient receptor potential channel 4 (Mus musculus) (UniProt Q9QUQ5); test: block of DAMGO-driven TRPC4 calcium entry – cell-based, HEK293 TRPC4/mu-opioid, Fluo-4 calcium, dose response (AID 434942;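 active = primary screen inhibitor hit that blocks the TRPC4 channel at some tested dose, yielding a dose curve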)
# [9] = biological target: Short transient receptor potential channel 6 (Mus musculus) (UniProt Q61143); test: TRPC6 blockade by TRPC4 inhibitor hits – cell-based, HEK293, membrane potential dye, duplicate, selectivity assay for TRPC4 inhibitor project, confirmation (AID 434948;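 active = active in primary screen and both duplicates, each dropping signal beyond three positive-control SD with fluorescence still positive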); conditions: HEK293 TRPC6, membrane potential dye fluorescence, at 10 µM, stimulated with maximal-effect acetylcholine; stronger effect = higher value
# [10] = biological target: Short transient receptor potential channel 6 (Mus musculus) (UniProt Q61143); test: TRPC6 opening by TRPC4 activator hits – cell-based, HEK293, membrane potential dye, duplicate, selectivity assay for TRPC4 activator project, confirmation (AID 434950;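 active = membrane potential signal rise above negative control mean plus 3 SD in both duplicates, also active in the earlier TRPC4 screen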;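 for activation: 0% = buffer only wells and 100% = acetylcholine maximal-effect wells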); conditions: HEK293 TRPC6, membrane potential fluorescence, at 10 µM; activation: stronger effect = higher value; outcome: activation
# [11] = biological target: Short transient receptor potential channel 6 (Mus musculus) (UniProt Q61143); test: positive modulators of mouse TRPC6 channel – HEK293 cells, membrane potential dye, duplicate, selectivity assay for TRPC4 potentiator project, confirmation (AID 434952); conditions: HEK293 TRPC6, membrane potential dye fluorescence, at 10 µM, maximal acetylcholine added after compound; stronger effect = higher value
# [12] = biological target: Short transient receptor potential channel 4 (Mus musculus) (UniProt Q9QUQ5); test: calcium flux activators in TRPC4/5HT1a cells, counter-screen for TRPC4 activator project, cell-based, second counter screen, HEK293 TRPC4/5HT1a, Fluo-4 (AID 434977;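 active = calcium signal rise above buffer-control mean plus 5 SD in both duplicates, and also a hit in the primary screen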;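 for activation: plate controls were assay buffer for no effect and maximal serotonin response for full effect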); conditions: Fluo-4 calcium flux, at 10 µM; stronger effect = higher value
# [13] = serotonin-gated TRPC4 signal block – cell-based, second counter screen, HEK293 TRPC4/5HT1a, Fluo-4, counter-screen for TRPC4 inhibitor project, confirmation (AID 434978;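 active = primary screen active whose calcium signal fell more than 3 SD beyond the full-serotonin control mean in both duplicate plates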;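 for outcome: serotonin given first at submaximal then at maximal dose after compound preincubation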); conditions: Fluo-4 calcium flux, at 10 µM, serotonin added to trigger calcium flux; stronger effect = higher value
# [14] = test system: TRPC4 (mouse), co-expressed with 5HT1a in HEK293; test: enhancement of serotonin-evoked TRPC4 response – cell-based, second counter screen, HEK293 TRPC4/5HT1a, Fluo-4, counter-screen for TRPC4 potentiator project, confirmation (AID 434979;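 active = signal rise over 3 SD above mean of control wells given weak agonist, in both repeats and first screen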); conditions: Fluo-4 calcium flux, at 10 µM, serotonin added at its EC20 dose; stronger effect = higher value
# [15] = nonspecific calcium rise without TRPC4 – cell-based, HEK293 mu-opioid receptor line, counter-screen for TRPC4 activator project, confirmation (AID 449723;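 active = hit in primary screen, with calcium signal over 5 SD above buffer well mean in both duplicates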;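 note: counter screen cells carry the mu-opioid receptor alone and lack TRPC4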); conditions: HEK293 mu-opioid cells, Fluo-4 calcium fluorescence, at 10 µM; stronger effect = higher value
# [16] = nonspecific potentiation of DAMGO calcium response – cell-based, HEK293 mu-opioid receptor line, counter-screen for TRPC4 allosteric potentiator project, confirmation (AID 449724;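 active = calcium signal rise more than 3 SD above the low-dose agonist control mean, in both duplicate plates and the primary screen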); conditions: HEK293 mu-opioid receptor cells, Fluo-4 calcium flux, at 10 µM, compound added before EC20 DAMGO stimulus; stronger effect = higher value
# [17] = nonspecific flux increase, KCNQ1-free cells – parental CHO cells, counter-screen for KCNQ1 potentiator project (AID 493006;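 active = duplicate-averaged activation above buffer control mean plus 5 SD of those controls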;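 for activation: fluorescence ratio of max minus min over baseline after K+ and Tl+ depolarization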); conditions: parental CHO-K1 cells, FluxOR thallium flux, at 10 µM; stronger effect = higher value
# [18] = biological target: Potassium voltage-gated channel subfamily KQT member 1 (Homo sapiens) (UniProt P51787); test: enhancement of KCNQ1 channel thallium flux – FluxOR thallium flux, CHO cells, duplicates, confirmation (AID 493007;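 active = potentiation averaged over duplicate wells exceeding buffer-only control mean by more than 3 SD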;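 for outcome: cells depolarized by a potassium plus thallium sulfate stimulus after compound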;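 for potentiation: 0% = buffer-only wells and 100% = R-L3 activator control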); conditions: KCNQ1 cell line, FluxOR thallium flux fluorescence, at 10 µM; stronger effect = higher value, % of reference activator effect, buffer zero
# [19] = biological target: Potassium voltage-gated channel subfamily KQT member 2 (Rattus norvegicus) (UniProt O88943); test: KCNQ2 thallium flux enhancement – KCNQ2-CHO-K1 cells, selectivity assay for KCNQ1 potentiator project (AID 493009;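 active = mean duplicate potentiation above the buffer control mean plus 5 SD of buffer wells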;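 note: assay conditions were tuned for KCNQ1 rather than KCNQ2 modulators; signal is max minus min fluorescence divided by baseline after thallium stimulus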); conditions: FluxOR thallium flux fluorescence, at 10 µM; stronger effect = higher value, scaled: buffer 0, activator control 100
# [20] = biological target: Potassium voltage-gated channel subfamily KQT member 1 (Homo sapiens) (UniProt P51787); test: KCNQ1 activators by electrophysiology – IonWorks patch clamp, KCNQ1-CHO cells, orthogonal assay for KCNQ1 potentiator project, confirmation (AID 493184;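 active = current rise at least 3 SD above the untreated control mean in each of two repeat wells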); conditions: automated patch clamp current, at 10 µM; stronger effect = higher value
# Sequence of Short transient receptor potential channel 6 (Mus musculus) (Q61143 whole entry, looked up): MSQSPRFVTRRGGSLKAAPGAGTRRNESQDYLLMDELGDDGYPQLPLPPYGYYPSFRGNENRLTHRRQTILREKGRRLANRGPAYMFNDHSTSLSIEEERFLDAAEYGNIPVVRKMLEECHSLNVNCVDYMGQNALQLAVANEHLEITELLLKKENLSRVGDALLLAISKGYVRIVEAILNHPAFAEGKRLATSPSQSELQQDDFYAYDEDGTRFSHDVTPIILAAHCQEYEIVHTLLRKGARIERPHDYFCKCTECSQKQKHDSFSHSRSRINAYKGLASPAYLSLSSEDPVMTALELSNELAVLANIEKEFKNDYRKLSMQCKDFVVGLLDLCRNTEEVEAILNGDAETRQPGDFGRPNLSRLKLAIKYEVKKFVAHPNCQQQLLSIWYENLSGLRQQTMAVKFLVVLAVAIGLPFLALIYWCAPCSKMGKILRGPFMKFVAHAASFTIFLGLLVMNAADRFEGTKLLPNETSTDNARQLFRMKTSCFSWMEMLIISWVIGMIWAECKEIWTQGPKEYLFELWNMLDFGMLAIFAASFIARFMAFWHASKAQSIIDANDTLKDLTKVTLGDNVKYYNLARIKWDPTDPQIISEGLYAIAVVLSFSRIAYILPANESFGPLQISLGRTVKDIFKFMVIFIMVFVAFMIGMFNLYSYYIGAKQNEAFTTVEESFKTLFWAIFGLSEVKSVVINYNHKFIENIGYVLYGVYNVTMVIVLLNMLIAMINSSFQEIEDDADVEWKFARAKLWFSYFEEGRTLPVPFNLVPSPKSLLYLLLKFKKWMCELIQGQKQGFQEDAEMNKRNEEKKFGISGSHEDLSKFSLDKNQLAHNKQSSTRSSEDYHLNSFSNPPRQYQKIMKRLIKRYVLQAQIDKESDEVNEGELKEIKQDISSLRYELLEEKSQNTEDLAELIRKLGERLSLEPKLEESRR
# Sequence of Short transient receptor potential channel 4 (Mus musculus) (Q9QUQ5 whole entry, looked up): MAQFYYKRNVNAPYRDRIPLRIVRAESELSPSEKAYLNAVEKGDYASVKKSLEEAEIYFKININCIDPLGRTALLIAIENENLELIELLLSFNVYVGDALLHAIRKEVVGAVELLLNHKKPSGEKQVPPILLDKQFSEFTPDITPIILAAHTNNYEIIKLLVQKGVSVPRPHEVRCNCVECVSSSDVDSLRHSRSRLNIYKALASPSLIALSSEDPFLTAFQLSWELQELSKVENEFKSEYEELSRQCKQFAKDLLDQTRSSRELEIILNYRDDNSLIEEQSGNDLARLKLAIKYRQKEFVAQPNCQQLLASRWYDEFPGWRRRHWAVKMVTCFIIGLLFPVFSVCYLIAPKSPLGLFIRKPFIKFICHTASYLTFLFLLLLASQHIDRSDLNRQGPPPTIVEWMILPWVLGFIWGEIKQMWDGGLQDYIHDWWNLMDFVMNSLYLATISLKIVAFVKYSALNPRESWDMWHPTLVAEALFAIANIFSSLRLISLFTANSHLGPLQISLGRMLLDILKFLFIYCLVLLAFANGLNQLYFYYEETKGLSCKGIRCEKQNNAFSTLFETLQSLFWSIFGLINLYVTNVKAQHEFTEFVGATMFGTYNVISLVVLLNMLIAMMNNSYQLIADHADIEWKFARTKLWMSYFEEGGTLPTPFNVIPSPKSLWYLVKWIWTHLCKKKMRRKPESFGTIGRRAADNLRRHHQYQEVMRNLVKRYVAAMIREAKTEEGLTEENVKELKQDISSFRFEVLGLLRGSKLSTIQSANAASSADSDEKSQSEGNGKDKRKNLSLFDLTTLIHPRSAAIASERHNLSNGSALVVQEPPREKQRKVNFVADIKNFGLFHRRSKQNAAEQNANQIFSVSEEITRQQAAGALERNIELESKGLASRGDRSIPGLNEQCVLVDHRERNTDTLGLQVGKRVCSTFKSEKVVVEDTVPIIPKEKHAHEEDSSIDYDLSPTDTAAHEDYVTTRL
# Sequence of Potassium voltage-gated channel subfamily KQT member 2 (Rattus norvegicus) (O88943 whole entry, looked up): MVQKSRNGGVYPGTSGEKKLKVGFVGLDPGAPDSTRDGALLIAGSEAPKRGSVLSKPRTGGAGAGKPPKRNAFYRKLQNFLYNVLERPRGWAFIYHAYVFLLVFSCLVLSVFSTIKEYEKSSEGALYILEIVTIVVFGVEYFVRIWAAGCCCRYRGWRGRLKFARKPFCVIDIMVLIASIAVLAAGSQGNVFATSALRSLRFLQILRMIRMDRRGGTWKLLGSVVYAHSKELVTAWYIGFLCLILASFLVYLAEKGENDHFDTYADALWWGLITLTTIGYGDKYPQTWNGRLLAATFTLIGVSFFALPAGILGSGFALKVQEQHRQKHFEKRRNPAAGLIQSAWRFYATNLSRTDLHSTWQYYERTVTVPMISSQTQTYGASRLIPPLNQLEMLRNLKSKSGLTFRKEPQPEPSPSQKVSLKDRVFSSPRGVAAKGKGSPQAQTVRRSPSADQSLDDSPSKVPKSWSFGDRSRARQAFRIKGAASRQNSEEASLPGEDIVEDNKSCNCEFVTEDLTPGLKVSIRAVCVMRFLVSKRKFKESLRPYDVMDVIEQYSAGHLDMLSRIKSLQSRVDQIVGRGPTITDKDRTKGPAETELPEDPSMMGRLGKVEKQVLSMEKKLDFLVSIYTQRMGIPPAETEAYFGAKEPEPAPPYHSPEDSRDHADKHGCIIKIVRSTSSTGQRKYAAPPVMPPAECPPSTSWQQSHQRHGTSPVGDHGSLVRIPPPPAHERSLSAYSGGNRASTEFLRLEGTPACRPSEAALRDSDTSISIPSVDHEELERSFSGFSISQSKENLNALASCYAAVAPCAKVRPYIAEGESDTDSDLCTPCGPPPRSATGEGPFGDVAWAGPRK
# Sequence of Potassium voltage-gated channel subfamily KQT member 1 (Homo sapiens) (P51787 whole entry, looked up): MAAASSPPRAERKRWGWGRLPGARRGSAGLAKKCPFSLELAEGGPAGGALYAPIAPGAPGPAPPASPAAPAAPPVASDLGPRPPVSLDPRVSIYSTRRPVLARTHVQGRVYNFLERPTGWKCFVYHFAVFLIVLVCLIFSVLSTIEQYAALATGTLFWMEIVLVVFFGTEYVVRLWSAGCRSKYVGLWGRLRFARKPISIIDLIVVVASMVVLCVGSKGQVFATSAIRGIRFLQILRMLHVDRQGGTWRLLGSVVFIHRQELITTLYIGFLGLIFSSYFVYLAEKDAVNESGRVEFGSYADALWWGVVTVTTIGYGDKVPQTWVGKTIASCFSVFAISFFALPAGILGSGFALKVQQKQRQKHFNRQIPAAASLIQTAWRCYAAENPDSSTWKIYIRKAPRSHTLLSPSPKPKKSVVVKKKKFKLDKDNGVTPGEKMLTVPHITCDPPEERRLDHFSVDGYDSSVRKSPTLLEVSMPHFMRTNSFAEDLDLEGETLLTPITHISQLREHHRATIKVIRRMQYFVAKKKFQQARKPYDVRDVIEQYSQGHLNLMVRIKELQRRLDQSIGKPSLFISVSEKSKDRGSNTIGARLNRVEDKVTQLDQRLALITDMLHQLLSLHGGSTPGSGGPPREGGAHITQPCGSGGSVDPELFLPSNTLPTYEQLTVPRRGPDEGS
structure (smiles),measurement,setting,value
CN(C)C(CNc1ncnc2sc3c(c12)CCCC3)c1ccco1 (stereo not drawn),activation,[1],110% (active)
same,outcome,[2],inactive
same,outcome,[3],inactive
same,outcome,[4],inactive
same,outcome,[5],inactive
same,outcome,[6],inactive
same,outcome,[7],inactive
same,outcome,[8],inactive
same,outcome,[9],inactive
same,outcome,[10],inactive
same,outcome,[11],inactive
same,outcome,[12],inactive
same,outcome,[13],inactive
same,outcome,[14],inactive
same,outcome,[15],inactive
same,outcome,[16],inactive
CN(C)CCCN(C(=O)c1ccc(S(=O)(=O)N(C)C2CCCCC2)cc1)c1nc2ccc(F)cc2s1,activation,[1],155% (active)
same,outcome,[2],inactive
same,outcome,[3],inactive
same,outcome,[4],inactive
same,outcome,[5],inactive
same,outcome,[6],inactive
same,outcome,[7],inactive
same,outcome,[8],inactive
same,outcome,[9],inactive
same,outcome,[10],inactive
same,outcome,[11],inactive
same,activation,[12],5.36% (active)
same,outcome,[13],inactive
same,outcome,[14],inactive
same,outcome,[15],inactive
same,outcome,[16],inactive
COc1cc(OC)cc(C(=O)NC2CCCN(Cc3ccc(Cl)cc3)C2)c1 (stereo not drawn),activation,[1],111% (active)
same,outcome,[2],inactive
same,outcome,[3],inactive
same,outcome,[4],inactive
same,outcome,[5],inactive
same,outcome,[6],inactive
same,outcome,[7],inactive
same,outcome,[8],inactive
same,outcome,[9],inactive
same,activation,[10],44.5% (active)
same,outcome,[11],inactive
same,activation,[12],31.6% (active)
same,outcome,[13],inactive
same,outcome,[14],inactive
same,outcome,[15],inactive
same,outcome,[16],inactive
CCCCC(=O)NNC(=S)NC(=O)C(c1ccccc1)c1ccccc1,activation,[1],122% (active)
same,outcome,[2],inactive
same,outcome,[3],inactive
same,outcome,[4],inactive
same,outcome,[5],inactive
same,outcome,[6],inactive
same,outcome,[7],inactive
same,outcome,[8],inactive
same,outcome,[9],inactive
same,activation,[10],42% (active)
same,outcome,[11],inactive
same,activation,[12],96.7% (active)
same,outcome,[13],inactive
same,outcome,[14],inactive
same,activation,[15],31.6% (active)
same,outcome,[16],inactive
same,outcome,[17],inactive
same,outcome,[18],inactive
same,outcome,[19],inactive
same,outcome,[20],inactive
Cc1ccc(C2(O)CN(c3ccccc3)C3=[N+]2CCS3)cc1 (stereo not drawn),outcome,[1],inactive
same,outcome,[2],inactive
same,outcome,[3],inactive
same,outcome,[4],inactive
same,inhibition,[5],97% (active)
same,inhibition,[6],79% (active)
same,outcome,[7],inactive
same,outcome,[9],inactive
same,activation,[10],48% (active)
same,outcome,[11],inactive
same,outcome,[12],inactive
same,outcome,[13],inactive
same,outcome,[14],inactive
same,outcome,[15],inactive
same,outcome,[16],inactive
Cc1ccc(C(=O)NNC(=S)NC(=O)c2ccccc2)cc1,activation,[1],239% (active)
same,outcome,[2],inactive
same,outcome,[3],inactive
same,outcome,[4],inactive
same,outcome,[5],inactive
same,outcome,[6],inactive
same,outcome,[7],inactive
same,outcome,[8],inactive
same,outcome,[9],inactive
same,activation,[10],27% (active)
same,outcome,[11],inactive
same,activation,[12],133% (active)
same,outcome,[13],inactive
same,outcome,[14],inactive
same,activation,[15],77.1% (active)
same,outcome,[16],inactive
same,activation,[17],188% (active)
same,potentiation,[18],156% (active)
same,potentiation,[19],300% (active)
same,outcome,[20],inactive
Cc1ccc(S(=O)(=O)Nc2cccc(C(=O)NCC(c3ccco3)N3CCCC3)c2)cc1F (stereo not drawn),activation,[1],58% (active)
same,outcome,[2],inactive
same,outcome,[3],inactive
same,outcome,[4],inactive
same,outcome,[5],inactive
same,inhibition,[6],67% (active)
same,outcome,[7],inactive
same,outcome,[9],inactive
same,activation,[10],31.5% (active)
same,outcome,[11],inactive
same,outcome,[12],inactive
same,outcome,[13],inactive
same,outcome,[14],inactive
same,outcome,[15],inactive
same,outcome,[16],inactive
NC(=Nc1ccccc1)Nc1ccccc1,activation,[1],224% (active)
same,outcome,[2],inactive
same,outcome,[3],inactive
same,outcome,[4],inactive
same,outcome,[5],inactive
same,outcome,[6],inactive
same,outcome,[7],inactive
same,outcome,[8],inactive
same,outcome,[9],inactive
same,activation,[10],51% (active)
same,outcome,[11],inactive
same,activation,[12],94.2% (active)
same,outcome,[13],inactive
same,outcome,[14],inactive
same,activation,[15],64.1% (active)
same,outcome,[16],inactive
same,outcome,[17],inactive
same,outcome,[18],inactive
same,outcome,[19],inactive
same,outcome,[20],inactive
CCCOc1ccc(C(=O)NNC(=S)NC(=O)c2ccco2)cc1,activation,[1],223% (active)
same,outcome,[2],inactive
same,outcome,[3],inactive
same,outcome,[4],inactive
same,outcome,[5],inactive
same,outcome,[6],inactive
same,outcome,[7],inactive
same,outcome,[8],inactive
same,outcome,[9],inactive
same,activation,[10],38.5% (active)
same,outcome,[11],inactive
same,activation,[12],143% (active)
same,outcome,[13],inactive
same,outcome,[14],inactive
same,activation,[15],61.8% (active)
same,outcome,[16],inactive
same,activation,[17],195% (active)
same,potentiation,[18],212% (active)
same,potentiation,[19],340% (active)
same,outcome,[20],inactive
CC1CN(C(=O)c2ccc(NS(=O)(=O)c3ccc(C(C)(C)C)cc3)cc2)CC(C)O1 (stereo not drawn),activation,[1],63% (active)
same,outcome,[2],inactive
same,outcome,[3],inactive
same,outcome,[4],inactive
same,outcome,[5],inactive
same,outcome,[6],inactive
same,outcome,[7],inactive
same,outcome,[8],inactive
same,outcome,[9],inactive
same,activation,[10],39.5% (active)
same,outcome,[11],inactive
same,activation,[12],30.9% (active)
same,outcome,[13],inactive
same,outcome,[14],inactive
same,activation,[15],16.1% (active)
same,outcome,[16],inactive
same,outcome,[17],inactive
same,outcome,[18],inactive
same,outcome,[19],inactive
same,outcome,[20],inactive
OC1(c2ccccc2)CN(c2ccccc2)C2=[N+]1CCS2 (stereo not drawn),outcome,[1],inactive
same,outcome,[2],inactive
same,outcome,[3],inactive
same,outcome,[4],inactive
same,inhibition,[5],89% (active)
same,outcome,[6],inactive
same,outcome,[7],inactive
same,outcome,[9],inactive
same,activation,[10],34% (active)
same,outcome,[11],inactive
same,outcome,[12],inactive
same,outcome,[13],inactive
same,outcome,[14],inactive
same,outcome,[15],inactive
same,outcome,[16],inactive
CN(C)C(CNC(=O)c1ccc2c(c1)S(=O)(=O)c1ccccc1C2=O)c1ccco1 (stereo not drawn),activation,[1],142% (active)
same,outcome,[2],inactive
same,outcome,[3],inactive
same,outcome,[4],inactive
same,inhibition,[5],67% (active)
same,outcome,[6],inactive
same,outcome,[7],inactive
same,outcome,[9],inactive
same,outcome,[10],inactive
same,outcome,[11],inactive
same,activation,[12],42.8% (active)
same,inhibition,[13],29.5% (active)
same,outcome,[14],inactive
same,outcome,[15],inactive
same,outcome,[16],inactive
Cc1onc(-c2ccccc2)c1C(=O)NNC(=S)NC(=O)c1ccc(Br)cc1,activation,[1],263% (active)
same,outcome,[2],inactive
same,outcome,[3],inactive
same,outcome,[4],inactive
same,outcome,[5],inactive
same,outcome,[6],inactive
same,outcome,[7],inactive
same,outcome,[8],inactive
same,outcome,[9],inactive
same,outcome,[10],inactive
same,outcome,[11],inactive
same,activation,[12],190% (active)
same,outcome,[13],inactive
same,outcome,[14],inactive
same,activation,[15],70.7% (active)
same,outcome,[16],inactive
same,outcome,[17],inactive
same,outcome,[18],inactive
same,outcome,[19],inactive
same,outcome,[20],inactive

# Source: PubChem BioAssay
